We go through 15 compounds from PubChem BioAssay.

The target of experiment [1] is Cell division control protein 42 homolog (Homo sapiens) (UniProt P60953). Kind of experiment: activated mutant Cdc42 GTP-binding inhibitors, dose response, biochemical, multiplex bead flow cytometry, Bodipy-FL-GTP (AID 1333). A general note: A flow cytometer gives signals particle by particle.
Experiment [2] has the same target. Kind of experiment: wildtype Cdc42 GTP-binding inhibitors, dose response, biochemical, multiplex bead flow cytometry, Bodipy-FL-GTP (AID 1334;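 active = fitted half-maximal concentration within the tested range, moderate curve steepness, significant signal drop, and little compound fluorescence or bead-linkage interference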). The settings on record: bead-based flow cytometry, Bodipy-FL-GTP binding to GST-Cdc42; at 100 µM (top of the series) unless noted.
For experiment [3], the target named is GTPase HRas (Homo sapiens) (UniProt P01112). Kind of experiment: inhibitors of GTP binding to wildtype Ras, dose response, biochemical, multiplex bead flow cytometry (AID 1335;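 active = fitted half-maximal concentration within 10 nM to 100 µM, steepness 0.5 to 2, significant signal drop, low assay interference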). To be noted: bead-based flow cytometry, Bodipy-GTP binding to GST-Ras; at 100 µM (top of the series) unless noted.
Sequence of GTPase HRas (Homo sapiens) (P01112 whole entry, looked up): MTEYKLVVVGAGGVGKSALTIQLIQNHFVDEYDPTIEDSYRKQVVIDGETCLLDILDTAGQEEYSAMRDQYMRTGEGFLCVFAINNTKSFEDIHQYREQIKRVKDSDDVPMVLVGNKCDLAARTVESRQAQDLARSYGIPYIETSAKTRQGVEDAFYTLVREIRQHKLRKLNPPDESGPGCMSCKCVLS
In experiment [4] the test system is Ras-related protein Rab-7a (dog), GTP binding. The experiment in a line: Rab7 GTP binding inhibitors, potency, dose response, biochemical, wildtype, multiplex bead flow cytometry (AID 1336; call rule not given here).
Experiment [5] has as its target Ras-related C3 botulinum toxin substrate 1 (Homo sapiens) (UniProt P63000). Kind of experiment: wildtype Rac1 GTP binding inhibitors, dose response, biochemical, multiplex bead flow cytometry (AID 1340;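 active = dose curve with midpoint inside tested range, moderate steepness, plateau gap beyond fit error, low compound glow and bead-link interference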). To be noted: GST-Rac1 beads, Bodipy-FL-GTP binding; at 100 µM (top of the series) unless noted.
The target of experiment [6] is GTPase HRas (Homo sapiens) (UniProt P01112). The experiment in a line: activated Ras mutant GTP binding inhibitors, dose response, biochemical, multiplex bead flow cytometry (AID 1341;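 active = dose-response curve with midpoint inside the tested range, moderate steepness, significant amplitude and little compound fluorescence or bead-attachment interference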;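 note: GST-tagged constitutively activated Ras mutant immobilized on beads and multiplexed with other GTPases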).

For part of these data: Measured potencies and affinities stand elsewhere. Activity calls are given as the source filed them.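 Rule for the calls, unless noted: active = fitted half-maximal concentration within the tested dose range, moderate curve steepness, a statistically real signal drop, and little compound fluorescence or tag-binding interference; inactive = the rest.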

Sequence of Cell division control protein 42 homolog (Homo sapiens) (P60953 whole entry, looked up): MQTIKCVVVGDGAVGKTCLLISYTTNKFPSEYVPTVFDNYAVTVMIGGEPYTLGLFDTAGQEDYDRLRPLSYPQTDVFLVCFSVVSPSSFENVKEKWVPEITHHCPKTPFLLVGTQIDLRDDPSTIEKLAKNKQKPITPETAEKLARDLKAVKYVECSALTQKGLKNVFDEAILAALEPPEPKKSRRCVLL

As to `COc1cccc(C(=O)O)c1OCc1c(C)cccc1C`, the call in experiment [1], in experiment [4] and in experiment [6] was inactive. The fluorescence, percent of control (lower = inhibition) in experiment [2] came to 58.8%. The GTP binding, percent of control in experiment [3] was 204%. The GTP binding signal, raw median fluorescence (lower = inhibition) (MCF (arbitrary fluorescence units)) in experiment [5] stood at 54.1.

For the compound `CCOC(=O)c1cnc(SCc2ccc(C)cc2)nc1N`, the compound was called inactive in experiment [1], in experiment [4] and in experiment [6]. For the same compound, the fluorescence, percent of control (lower = inhibition) in experiment [2] was determined as 32%. The same compound showed a GTP binding, percent of control in experiment [3] of 82.3%. The compound further displayed a GTP binding signal, raw median fluorescence (lower = inhibition) (MCF (arbitrary fluorescence units)) in experiment [5] of 238.

As to `CCCCCN1CC(O)=C(c2ccccc2)C1=N`, the result in experiment [1], in experiment [4] and in experiment [6] was inactive. For the same compound, the fluorescence, percent of control (lower = inhibition) in experiment [2] is 82.3%. In experiment [3], this compound displayed a GTP binding, percent of control of 158%. The GTP binding signal, raw median fluorescence (lower = inhibition) (MCF (arbitrary fluorescence units)) in experiment [5] is 179.

Turning to `Nc1[nH]nc2ncc3cc4ccccc4nc3c12`, the outcome in experiment [1], in experiment [4] and in experiment [6] was inactive. In addition, in experiment [2], the fluorescence, percent of control (lower = inhibition) was found to be 34.1%. In experiment [3], this compound displayed a GTP binding, percent of control of 71.9%. In experiment [5], the GTP binding signal, raw median fluorescence (lower = inhibition) (MCF (arbitrary fluorescence units)) was 153.

As to `COc1ccc(O)c(CN2CCN(CCc3ccccc3)C(CCO)C2)c1` (stereo not given), the compound was classed as inactive in experiment [1], in experiment [4] and in experiment [6]. The fluorescence, percent of control (lower = inhibition) in experiment [2] is 37.3%. Further, in experiment [3], the GTP binding, percent of control was 84.3%. Besides, the GTP binding signal, raw median fluorescence (lower = inhibition) (MCF (arbitrary fluorescence units)) in experiment [5] came out at 273.

Take `N#CC(c1ccc(Cl)nn1)c1ccc(Cl)cc1Cl` (stereo not given): the compound was called inactive in experiment [1], in experiment [4] and in experiment [6]. Also, the fluorescence, percent of control (lower = inhibition) in experiment [2] worked out at 34.5%. The compound further showed a GTP binding, percent of control in experiment [3] of 77.7%. In addition, the GTP binding signal, raw median fluorescence (lower = inhibition) (MCF (arbitrary fluorescence units)) in experiment [5] worked out at 263.

Regarding `O=c1[nH]c(N/N=C/c2ccc(O)cc2)nc2ccccc12`, the compound was called inactive in experiment [1], in experiment [4] and in experiment [6]. In addition, the fluorescence, percent of control (lower = inhibition) in experiment [2] amounted to 31.4%. Also, the GTP binding, percent of control in experiment [3] is 71%. The compound further gave a GTP binding signal, raw median fluorescence (lower = inhibition) (MCF (arbitrary fluorescence units)) in experiment [5] of 259.

As to `CCc1ccccc1NC(=O)N1C2CCCC1CC(NC(C)=O)C2` (stereo not given), the outcome in experiment [1], in experiment [4] and in experiment [6] was inactive. The fluorescence, percent of control (lower = inhibition) in experiment [2] came to 102%. The GTP binding, percent of control in experiment [3] was determined as 152%. The compound further showed a GTP binding signal, raw median fluorescence (lower = inhibition) (MCF (arbitrary fluorescence units)) in experiment [5] of 191.

Consider `COCCN(C(=S)Nc1cc(C)ccc1C)C(C)c1cccnc1` (stereo not given), for which the compound was called inactive in experiment [1], in experiment [4] and in experiment [6]. The fluorescence, percent of control (lower = inhibition) in experiment [2] worked out at 52.6%. This compound also displayed a GTP binding, percent of control in experiment [3] of 63.7%. The GTP binding signal, raw median fluorescence (lower = inhibition) (MCF (arbitrary fluorescence units)) in experiment [5] came out at 212.

Regarding `COc1ccc(C(=O)Nn2c(SCC(=O)c3ccccc3)nc3ccccc3c2=O)cc1`, the compound was classed as inactive in experiment [1], in experiment [4] and in experiment [6]. Besides, the fluorescence, percent of control (lower = inhibition) in experiment [2] was determined as 71.5%. This compound came in with a GTP binding, percent of control in experiment [3] of 119%. The same compound registered a GTP binding signal, raw median fluorescence (lower = inhibition) (MCF (arbitrary fluorescence units)) in experiment [5] of 135.

Turning to `Cc1cc(NC(=O)/C(C#N)=C/c2ccc(-c3ccc(SC(F)F)cc3)o2)n(-c2ccccc2)n1`, the outcome in experiment [1], in experiment [4] and in experiment [6] was inactive. Also, the fluorescence, percent of control (lower = inhibition) in experiment [2] stood at 75.1%. In experiment [3], this compound showed a GTP binding, percent of control of 96.7%. The GTP binding signal, raw median fluorescence (lower = inhibition) (MCF (arbitrary fluorescence units)) in experiment [5] is 211.

For `COc1ccc(C(=O)Nc2cc(Cl)ccc2C(=O)O)cc1`, the compound was called inactive in experiment [1], in experiment [4] and in experiment [6]. The fluorescence, percent of control (lower = inhibition) in experiment [2] turned out to be 30.8%. This compound showed a GTP binding, percent of control in experiment [3] of 75.6%. For the same compound, the GTP binding signal, raw median fluorescence (lower = inhibition) (MCF (arbitrary fluorescence units)) in experiment [5] turned out to be 272.

Turning to `COc1ccc(OCCN2C(=O)c3ccccc3C2=O)cc1`, the call in experiment [1], in experiment [4] and in experiment [6] was inactive. Besides, the fluorescence, percent of control (lower = inhibition) in experiment [2] stood at 35.6%. The GTP binding, percent of control in experiment [3] was 81.5%. Further, in experiment [5], the GTP binding signal, raw median fluorescence (lower = inhibition) (MCF (arbitrary fluorescence units)) came to 240.

With `CC1(C)CC2CC(C)(CN2C(=O)c2cccs2)C1` (stereo not given), the call in experiment [1], in experiment [4] and in experiment [6] was inactive. Further, the fluorescence, percent of control (lower = inhibition) in experiment [2] amounted to 43.3%. In experiment [3], this compound came in with a GTP binding, percent of control of 59.5%. In experiment [5], this compound showed a GTP binding signal, raw median fluorescence (lower = inhibition) (MCF (arbitrary fluorescence units)) of 184.

Consider `COCCNC(=O)c1cnn2c(C(F)F)cc(-c3ccccc3)nc12`, for which the compound was called inactive in experiment [1], in experiment [4] and in experiment [6]. For the same compound, in experiment [2], the fluorescence, percent of control (lower = inhibition) was found to be 40%. In addition, in experiment [3], the GTP binding, percent of control was 85.2%. Further, in experiment [5], the GTP binding signal, raw median fluorescence (lower = inhibition) (MCF (arbitrary fluorescence units)) was 204.
